Source: PubChem (National Center for Advancing Translational Sciences (NCATS))
Only a selection was taken, and hits are over-represented in it overall.
DT40 TDP1 no CPT – qHTS for Inhibitors of human tyrosyl-DNA phosphodiesterase 1 (TDP1): qHTS in cells in absence of CPT | DT40 Tdp1-/- hTDP1 cells, no CPT, ATP luminescence, 48 h | Potency, µM (series often up to 46.2 µM), for inactives: at the top dose activity change, negative = growth inhibition, actives largely listed as inhibitors | actives 15% (n = 420,000) | AID 686978, 2013; also: potency is read from the fitted curve at half-maximal effect; nearly all actives have a fitted effect of over 55% in size
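Compound effects on proliferation are scored in DT40 Tdp1-/-;hTDP1 cells in the absence of CPT. ATP levels (CellTiter-Glo luminescence) are recorded after a ≥48 hr, 37 °C incubation.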
IL-1B inflam inh – inhibitors of inflammasome signaling (IL-1 beta secretion). THP-1 LPS/ATP IL-1B secretion, AlphaLISA, 16 h; hits give low values. activity change, % at 57.5 µM. actives 4.7% (n = 360,000). AID 743279; in the data active = activity change below about -50%; inconclusive = mostly about -30% to -49%
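THP-1 cells pretreated 1 hr with compounds (up to 57.5 uM final), then stimulated with LPS (250 ng/mL final) plus ATP (1.25 mM final); secreted IL-1B measured by AlphaLISA after 16 hr, decreased signal indicating inhibition.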
TDP1 cell CPT – growth inhibition of DT40 Tdp1-/-;hTDP1 cells with camptothecin (screen for TDP1 inhibitors); Potency, µM (series often up to 46.2 µM), without a hit: top-dose activity change, negative = growth inhibition, hits mostly inhibitors; chicken DT40 Tdp1-/-;hTDP1 cells + 20 nM CPT, ATP luminescence, 48 h; actives 12% (n = 420,000); also: potency is read from the fitted curve at half-maximal effect; nearly all actives have a fitted effect of over 55% in size
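Chicken DT40 Tdp1-/- cells stably complemented with human TDP1 were seeded at 400 cells/well in medium containing 20 nM camptothecin, exposed to pin-transferred compounds, and grown at 37 °C for at least 48 hr. Viability was read as ATP luminescence.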
HT1080-NT tox – kills 2HG-producing HT-1080-NT fibrosarcoma cells; AID 686970; actives 1.6% (n = 360,000); HT-1080-NT fibrosarcoma viability, CellTiter-Glo ATP luminescence, 48 h; Potency, µM (titrated, usually from 46.1 µM), for the others: at the highest dose activity, negative = less viability, usual class: cytotoxic;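 also: NT is the 2HG producing partner of a matched IDH1 knockdown line; potency is read from the fitted curve at half-maximal effect; 0% = DMSO-treated cells and -100% = media-only wells without cells; nearly all actives have a fitted effect of over 55% in size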
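Viability by CellTiter-Glo luminescence after 48 h compound exposure at 37C of HT-1080-NT cells (750/well, RPMI, 5% FBS). % activity scaled between DMSO wells and medium-only wells, then curve-fitted and categorized by curve class.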
ALOX12 inh – ALOX12 (human) lipoxygenase inhibition; AID 1671190; actives 1.1% (n = 580,000); purified 12hLO, xylenol orange hydroperoxide absorbance; Potency, µM (doses to about 108 µM), for inactives: top-dose activity change, negative = inhibition, usual class: inhibitors; also: potency is read from the fitted curve at half-maximal effect
Target sequence (P18054 whole entry, looked up): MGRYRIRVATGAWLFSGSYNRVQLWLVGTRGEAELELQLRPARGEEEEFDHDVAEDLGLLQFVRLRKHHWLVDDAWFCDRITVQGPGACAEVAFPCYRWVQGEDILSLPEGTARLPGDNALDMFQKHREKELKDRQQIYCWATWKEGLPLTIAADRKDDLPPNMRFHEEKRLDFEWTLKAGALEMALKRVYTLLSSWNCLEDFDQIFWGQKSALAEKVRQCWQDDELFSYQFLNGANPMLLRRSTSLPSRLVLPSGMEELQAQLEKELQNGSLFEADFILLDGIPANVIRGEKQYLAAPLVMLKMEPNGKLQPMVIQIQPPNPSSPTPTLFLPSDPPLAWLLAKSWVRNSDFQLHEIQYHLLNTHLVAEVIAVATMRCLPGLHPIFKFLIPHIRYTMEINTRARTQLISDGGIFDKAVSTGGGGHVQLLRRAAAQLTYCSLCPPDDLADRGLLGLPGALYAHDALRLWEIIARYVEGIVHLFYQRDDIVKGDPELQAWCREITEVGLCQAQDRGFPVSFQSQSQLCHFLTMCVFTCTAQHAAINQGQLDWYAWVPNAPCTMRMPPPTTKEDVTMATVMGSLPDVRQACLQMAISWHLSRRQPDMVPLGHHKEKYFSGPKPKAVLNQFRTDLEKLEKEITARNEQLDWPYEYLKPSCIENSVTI
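Purified human 12hLO (150 nM final) in 25 mM Hepes, 0.01% Triton X-100, pH 7.0 was preincubated 15 min at room temperature with compound. Then 40 uM arachidonic acid was added, 30 min. Hydroperoxide was read by Fe-XO absorbance ratio 573/405 nm.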
HT1080 IDH1KD tx – toxicity to HT-1080 IDH1 knockdown cells (counter line); AID 686971; HT-1080 IDH1 knockdown viability, ATP luminescence, 48 h; Potency, µM (top dose mostly 46.1 µM), for inactives: at the highest dose activity, negative = toxicity, hits mostly cytotoxic; actives 2% (n = 360,000);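 also: potency is read from the fitted curve at half-maximal effect; 0% = DMSO wells and -100% = cell-free medium wells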
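After a 2 h attachment period, IDH1KD HT-1080 cells took pin-transferred compound for 48 h at 37 °C; ATP-based luminescence after 10 min room-temperature reagent incubation reported viability.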
* hit, by the source's call; ? = inconclusive; nt = no result given; [ ] = dose if it differs, or a comment. Unless noted, calls follow the shape of the dose curve; as a rule, active = well fitted curve in the direction sought with a large enough effect; inconclusive = small, poorly fitted or top-dose-only effect, or another doubt; inactive = no such curve, though single readings can be large; an effect the other way counts as inactive or inconclusive. Unless noted, % is scaled to controls: 0 for no effect and ±100 for the full control effect.

SMILES	DT40 TDP1 no CPT	IL-1B inflam inh	TDP1 cell CPT	HT1080-NT tox	ALOX12 inh	HT1080 IDH1KD tx
CN1c2ccc([N+](=O)[O-])cc2CC2(C(=O)NC(=O)N(c3ccccc3)C2=O)C1c1ccccc1 (stereo not drawn)	18.4µM*	19.2	13µM*	-8.2%	-28.8%	-10.3%
NC(=NCCc1ccc(I)cc1)SCCCc1cnc[nH]1	13µM*	nt	14.6µM*	nt	?	nt
Cn1cc(C(=O)OCC(=O)NC(=O)NC(C)(C)C)c2ccccc21	nt	nt	nt	nt	9.5%	nt
c1ccc2c(N3CCNCC3)cccc2c1	?	?	18.4µM*	-29.2%	?	?
CN1C(=O)NC(=O)/C(=C/c2ccc([N+](=O)[O-])s2)C1=O	3.26µM*	-18.5	4.11µM*	-25.4%	?	-7.6%
O=C1NC(=O)N(c2ccccc2)C(=O)/C1=C\c1ccc([N+](=O)[O-])s1	8.2µM*	-69.4*	20.6µM*	4.3%	0.0%	-2.0%
COc1ccccc1NC(=O)c1oc2ccccc2c1NC(=O)c1ccccc1C(F)(F)F	5.17µM*	nt	3.66µM*	nt	-20.5%	nt
O=C(NCc1ccc(F)cc1)[C@H]1CN2CCC1C[C@@H]2Cn1cc(C2(O)CCCCC2)nn1 (stereo partly drawn)	nt	nt	nt	nt	11.1%	nt
C[C@H]1[C@@H]2Cc3ccc(O)cc3[C@@]1(C)CCN2C	-26.4%[166 µM]	nt	-14.4%[166 µM]	nt	nt	nt
COc1cc(CN2CC3CC(C2)c2cccc(=O)n2C3)cc(OC)c1OC (stereo not drawn)	-1.8%	-14.4	-3.7%	2.6%	?	0.2%
O=C(NCc1ccccc1)Oc1cccc(Cl)c1	16.4µM*	0.0	?	-10.3%	?	-3.3%
O=C(Cc1cccs1)N1Cc2ccccc2-n2nncc2C1	?	83.7	-14.6%	-0.3%	39.8µM*	7.0%
CC(=O)OC1C=CC2[C@H]3Cc4ccc(O)c5c4[C@@]2(CCN3C)C1O5 (stereo partly drawn)	-3.9%	31.6	8.0%	18.0%	0.3%	9.1%
COc1ccc(CCNC(=O)c2c(N)n(CCN3CCOCC3)c3nc4ccccc4nc23)cc1	18.4µM*	?	20.6µM*	-1.3%	0.0%	5.1%
CCCc1c(-c2ccccc2F)ncn1CCc1ccccc1OC	2.59µM*	-69.8*	3.66µM*	?	?	?
Cc1c2ccncc2c(C)c2c1[nH]c1ccccc12	1.46µM*	-79.4*	2.31µM*	10.3µM*	-15.2%	3.66µM*
Cc1ccc(N2C(=O)NC(=O)/C(=C/c3cnn(-c4ccc(C)cc4)c3)C2=O)cc1	18.4µM*	-10.3	16.4µM*	-5.5%	-24.5%	-2.3%
COc1cc(/C=C/c2nc3ccccc3c(=O)n2-c2cccc(O)c2)ccc1O	18.4µM*	-22.5	?	-24.1%	-0.4%	?
CNC(C)[C@H](O)c1ccccc1 (stereo partly drawn)	-10.7%	nt	-5.2%	nt	nt	nt
Cn1cnc([N+](=O)[O-])c1Sc1ccc([N+](=O)[O-])cc1	5.17µM*	-100.7*	3.66µM*	16.4µM*	?	20.6µM*
C[n+]1ccc(-c2ccncc2)cc1	0.4%	-4.3	1.8%	13.7%	12.6µM*	14.2%
CN1CCN(c2cc(N3CCCC3)c([N+](=O)[O-])cc2F)CC1	?	?	-25.6%	-6.2%	12.9%	-5.8%
COC(=O)CSC1=NP(=S)(SCC(=O)OC)N2CCCC2=C1C#N (stereo not drawn)	?	-94.3*	-26.1%	4.7%	0.0%	0.0%
CCCNC(=O)OC[C@H]1C[C@@H]2CCN1C[C@@H]2c1cc(-c2ccccc2)nn1C	nt	nt	nt	nt	6.2%[176 µM]	nt
c1ccc(CN2Cc3ccccc3-n3nncc3C2)cc1	?	13.0	-4.7%	-2.1%	5.2%	-3.2%
SMILES	DT40 TDP1 no CPT	IL-1B inflam inh	TDP1 cell CPT	HT1080-NT tox	ALOX12 inh	HT1080 IDH1KD tx
O=C(c1cn(Cc2ccccc2)c2ccccc12)N1CCC(C(=O)N2CCCCC2)CC1	nt	nt	nt	nt	39.2%	nt
Nc1ccc(N=Nc2ccc(-c3ccc(N=Nc4c(S(=O)(=O)O)cc5cc(S(=O)(=O)O)c(N=Nc6ccccc6)c(O)c5c4N)cc3)cc2)c(N)c1	nt	nt	nt	nt	12.8%	nt
CCN1CCN(c2ccc(N)cc2C)CC1	13µM*	-7.3	11.6µM*	-4.1%	-24.4%	-1.2%
Cc1ccc(NC(=O)Cn2cc(C(=O)c3ccccc3)c3ccccc32)cc1	?	nt	-91.6%	nt	-7.6%	nt
COC(=O)C1=C(c2cccc(C#N)c2)C[C@@H]2CC[C@H]1N2C(=O)N1CCCC1	18.4µM*	35.1	?	0.6%	-27.8%	3.4%
CN(C[C@H](Cc1ccccc1)N(C[C@H](c1ccccc1)N(CCc1ccccc1)N=O)N=O)N=O	16.4µM*	-17.6	?	7.6%	-4.6%	-4.5%
CCc1nccc2c1[nH]c1ccccc12	?	-1.0	-26.6%	0.0%	13.9%	-6.0%
O=P(Oc1ccccc1)(Oc1ccccc1)C(O)c1ccccc1 (stereo not drawn)	-0.1%	7.7	-19.7%	12.4%	8.5%	9.2%
Cc1ncc2c(n1)C[C@@H]1CC[C@H]2N1C(=O)Cc1cccc(F)c1	nt	nt	nt	nt	7.1%	nt
CCCCn1c(N)c(C(=O)NCCN2CCOCC2)c2nc3ccccc3nc21	23.1µM*	-54.2*	14.6µM*	?	-19.0%	?
COC(=O)C1=C(c2ccc(F)cc2F)C[C@@H]2CC[C@H]1N2C(=O)N1CCOCC1	?	10.9	?	-3.6%	-2.1%	0.0%
CCCCOc1ccc(C(=O)NCCc2csc(-c3ccc(OC)cc3)n2)cc1	4.11µM*	nt	4.61µM*	nt	-30.4%	nt
CC[C@H]1CN2CC[C@H]1C[C@@H]2CNC(=O)NC1CCCCC1	nt	nt	nt	nt	25.2%[176 µM]	nt
CC(C)C1C(=O)N2CCC[C@H]2[C@]2(O)O[C@](NC(=O)[C@@H]3C=C4c5cccc6[nH]cc(c56)C[C@H]4N(C)C3)(C(C)C)C(=O)N12 (stereo partly drawn)	?	nt	?	nt	22.3%	nt
CNC(=O)Oc1cc2c(cc1C(C)(C)C)CCC2	16.4µM*	-2.0	16.4µM*	-20.6%	6.8%	-22.8%
CN1C(=O)C(=Cc2ccc(N3CCCCCC3)o2)C(=O)N(C)C1=S	23.1µM*	-25.7	?	-1.5%	-1.5%	0.8%
Cc1cccc(C)c1-n1nnnc1C(C1CC1)N1CCC2(CC1)C(=O)NCN2c1ccccc1 (stereo not drawn)	14.6µM*	-27.8	16.4µM*	?	-3.9%	?
O=[N+]([O-])/C=C\c1c[nH]c2ccccc12	nt	nt	nt	nt	32.7%	nt
